Compound activity: PubChem BioAssay, National Center for Advancing Translational Sciences (NCATS)
Hits are enriched below; roughly 0.71% of the tested compounds scored in any of these assays.
GALK inh: blocks human galactokinase activity; P51570; Purified GALK, Kinase-Glo residual ATP luminescence; Potency, µM (top dose mostly 57.5 µM), for inactives: at the top dose activity change, negative = inhibition, usual class: inhibitors; 270,000 tested, 0.007% active; AID 1868; note: potency is the fitted concentration of half-maximal effect
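5 nM enzyme, 35 uM ATP, 100 uM galactose, 20 mM HEPES pH8.0, 5 mM MgCl2; 1 h RT; residual ATP by Kinase-Glo Plus luminescence, qHTS format.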
PI4K2A block: inhibitors of human PI4K2A | Q9BTU6 | purified PI4K2A, ADP-Glo luminescence, 1 h; active compounds read low | activity change, negative = inhibition, % at 76.9 µM | 420,000 tested, 0.13% active | AID 1346378; in the data active = activity change below about -50%; inconclusive = mostly about -30% to -49%;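 note: -100% = wells without enzyme as full effect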
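In this quantitative HTS, ADP production by PI4K2A was quantified luminescently after 1 h at ambient temperature; 100 microM adenosine served as plate-quality control.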
Eya2 inh: blocks the phosphatase activity of human Eya2; recombinant Eya2, OMFP fluorescence dephosphorylation (OMFP is methylfluorescein phosphate); O00167; 330,000 tested, 0.006% active; Potency, µM (highest dose often 76.9 µM), without a hit: top-dose activity, negative = inhibition, hits mostly inhibitors; note: potency is the fitted concentration of half-maximal effect
Target sequence (O00167 whole entry, looked up): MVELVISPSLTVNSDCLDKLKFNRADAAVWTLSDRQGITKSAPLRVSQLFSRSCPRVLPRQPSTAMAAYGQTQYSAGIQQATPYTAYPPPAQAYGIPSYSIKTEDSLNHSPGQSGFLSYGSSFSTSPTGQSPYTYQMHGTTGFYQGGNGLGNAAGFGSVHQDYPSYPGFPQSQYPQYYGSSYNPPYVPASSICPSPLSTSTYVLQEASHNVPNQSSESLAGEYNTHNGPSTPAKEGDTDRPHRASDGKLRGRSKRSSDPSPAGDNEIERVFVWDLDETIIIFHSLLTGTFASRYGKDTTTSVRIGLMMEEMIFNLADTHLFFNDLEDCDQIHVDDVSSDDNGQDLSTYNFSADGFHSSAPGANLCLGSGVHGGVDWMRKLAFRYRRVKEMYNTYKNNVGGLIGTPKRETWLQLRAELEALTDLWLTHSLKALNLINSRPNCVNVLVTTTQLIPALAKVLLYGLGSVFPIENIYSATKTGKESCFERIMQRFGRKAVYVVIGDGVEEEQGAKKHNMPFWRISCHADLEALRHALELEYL
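Eya2 (0.2 uM) preincubated 10 min at ambient with compound, then OMFP substrate added at 50 uM; 10 min reaction in 50 mM HEPES pH 7.5, 50 mM NaCl, 5 uM MgCl2, 0.05% BSA, 1 mM DTT. Fluorescence read at Ex 485/Em 525 nm.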
FBPA coupling cs: coupling enzyme interference in Giardia aldolase counter-screen; coupling enzyme system counterscreen, AmpLite Red fluorescence; activity change, negative = inhibition, % at 58.2 µM, hits read low; 290,000 tested, 0.67% active; AID 2472; in the data active = activity change below about -30%
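Compounds tested against the coupling enzymes alone at 57.5 uM final; readout was AmpLite Red fluorescence (525/598 nm) after 20 min at RT.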
USP2a block: blocks human ubiquitin-specific protease USP2a. USP2 core, Ub-CHOP2 coupled fluorogenic reporter, 485/531. Potency, µM (top dose mostly 38.3 µM), for the others: at the top dose activity change, negative = inhibition, most hits filed as inhibitors. 330,000 tested, 0.01% active;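 note: potency is the fitted concentration of half-maximal effect; plate controls were DMSO wells for no effect and full inhibition by NEM control for full effect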
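Cell-free coupled assay: 10nM USP2 core preincubated 30min RT with compound in Tris-HCl pH 8.0/CaCl2/CHAPS buffer, then 25nM Ub-CHOP2 and 25nM reporter substrate; fluorescence (Ex 485/Em 531) read after 60min RT, normalized to NEM inhibition, concentration-response curves fitted.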
USP1 inh: blocks the human USP1/UAF1 deubiquitinase complex. O94782. recombinant USP1/UAF1, Ub-Rhodamine cleavage fluorescence. Potency, µM (top dose mostly 57.1 µM), for the others: at the highest dose activity change, negative = inhibition, actives largely listed as inhibitors. 390,000 tested, 0.23% active. AID 743255; note: potency is the fitted concentration of half-maximal effect; nearly all actives have a fitted effect of over 60% in size
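Step one: compound is pinned into 1nM USP1/UAF1 in HEPES pH 7.8 buffer with TCEP. Step two: 15 min room-temperature incubation. Step three: Ub-Rho (150nM final) starts cleavage, tracked by fluorescence over six one-minute reads.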
* marks the source's active call; other numbers are inactive results; ? = inconclusive; . = no result shown. Unless noted, calls come from the whole dose curve; as a rule, active = well fitted curve in the direction sought with a large enough effect; inconclusive = small, poorly fitted or top-dose-only effect, or another doubt; inactive = no such curve, though single readings can be large; an effect the other way counts as inactive or inconclusive. Unless noted, % is set by controls: 0 for no effect and ±100 for the full control effect.

SMILES | GALK inh | PI4K2A block | Eya2 inh | FBPA coupling cs | USP2a block | USP1 inh
COc1cccc2c1C(=O)c1c(O)c3c(c(O)c1C2=O)C[C@@](O)(C(=O)CO)CC3OC1CC(N2CCOC(OC)C2)C(O)C(C)O1 (some centres undefined) | . | -11.2 | . | . | . | .
O=c1c(O)c(-c2ccc(O)c(O)c2)oc2c(O)c(O)cc(O)c12 | . | . | . | -57.4* | . | .
O=c1[nH]cc(N(CCCl)CCCl)c(=O)[nH]1 | . | -67.3* | . | . | . | .
Cc1cc(NC(=O)c2cc(-c3cccc(Cl)c3)on2)nn1Cc1ccc(Cl)cc1 | . | 1.1 | . | . | . | ?
C[C@@H]1O[C@@H](O[C@H]2CC[C@@H](O[C@H]3[C@H](O)C[C@H](c4ccc5c(c4O)C(=O)C4=C(C5=O)[C@@]5(O)C(=O)C[C@](C)(O[C@H]6CC[C@H](O[C@H]7C=CC(=O)[C@H](C)O7)[C@H](C)O6)C[C@@]5(O)C=C4)O[C@@H]3C)O[C@H]2C)C=CC1=O | . | . | . | -73.6* | . | .
COc1cc2c(cc1O)[C@H]1Cc3ccc(OC)c(O)c3CN1CC2 | . | . | . | -37.6* | . | .
N#C/C(=C\c1ccc(O)c(O)c1)C(N)=S | . | . | . | -64.4* | . | .
N#C/C(=C\c1ccc(O)cc1)C(=O)O (tested in a mixture with another compound) | . | -3.4 | . | . | . | 8.0%
COc1cc(OC)c(OC)cc1/C=C1/C(=O)NC(=O)N(Cc2ccccc2)C1=O | 0.0% | -52.7* | -7.1% | 1.9 | 2.4% | -3.2%
CCn1c(O)c(C=Nc2ccc(N3CCOCC3)cc2)c(=O)n(CC)c1=S | 0.9% | -0.1 | ? | -0.5 | 1.5% | 17.8µM*
CC(C)[C@@]1(NC(=O)[C@@H]2C[C@H]3c4cccc5[nH]cc(c45)C[C@@H]3N(C)C2)O[C@]2(O)[C@H]3CCCN3C(=O)CN2C1=O | . | . | . | -0.4 | . | .
CC(C)[C@H]1C(=O)N2CCC[C@H]2[C@]2(O)O[C@](NC(=O)[C@@H]3C=C4c5cccc6[nH]cc(c56)C[C@H]4N(C)C3)(C(C)C)C(=O)N12 | 3.5% | -21.4 | 21.8% | -45.9* | ? | 22.4µM*
COc1ccc(CN2C(=O)NC(=O)/C(=C\c3ccco3)C2=O)cc1 | 4.3% | -24.1 | -0.3% | 0.8 | 3.4% | ?
C1CN2CCC1CC2 | . | 4.7 | . | . | . | .
CCOC(=O)[C@]1(C#N)[C@@H]2C=CC(C(N)=O)=CN2[C@@H](C(N)=O)[C@@H]1c1ccc(F)cc1 | 4.9% | -10.1 | 14.7% | -10.4 | -1.5% | ?
CN1C[C@@H](CO)C=C2c3cccc4[nH]cc(c34)CC21 (some centres undefined) | . | . | . | -0.6 | . | .
COc1ccc(CN2C(=O)NC(=O)/C(=C/c3ccc([N+](=O)[O-])s3)C2=O)cc1 | 0.2% | -22.1 | -7.0% | -3.6 | -1.6% | 35.5µM*
NC(Cc1cc(O)c(O)cc1O)C(=O)O (centres undefined) | . | -80.2* | -20.5% | . | ? | .
CC(C)(C)NC[C@H](O)c1ccc(O)cc1Cl | . | 3.6 | . | . | . | .
CC(C)C1C(=O)N2CCCC2[C@]2(O)O[C@@](NC(=O)[C@@H]3C=C4c5cccc6[nH]cc(c56)C[C@H]4N(C)C3)(C(C)C)C(=O)N12 (some centres undefined) | . | . | . | -34.0* | . | .
O=C1NC(=O)N(Cc2ccc(F)cc2)C(=O)/C1=C\c1ccc([N+](=O)[O-])s1 | . | -14.6 | -4.4% | -5.6 | 0.4% | 28.2µM*
COC(=O)[C@@]1(C#N)[C@@H]2C=CC(C(C)=O)=CN2[C@@H](C(N)=O)[C@@H]1c1ccc(F)cc1 | 0.5% | -11.8 | 10.3% | -8.4 | 19.2% | 28.2µM*
CN1Cc2c(c(C#N)c(N)n(C)c2=S)CC1(C)C | 0.8% | -11.9 | -1.7% | -27.7 | 13.8% | 28.2µM*
c1ccc(N2CCNCC2)cc1 | . | 2.5 | . | . | . | .
CCn1c(O)c(C=Nc2ccc(N3CCOCC3)c(Br)c2)c(=O)n(CC)c1=S | 0.6% | 3.2 | 13.8% | -10.7 | 1.6% | -10.6%
